Shiga inhibitor – A qHTS for Small Molecule Inhibitors of Shiga Toxin; Vero cells, Shiga toxin protein synthesis inhibition reporter; inhibition, % at 38.7 µM; 9.2% of 290,000 active; in the data active means inhibition mostly above about 28%, no sharp cut-off; inactive means mostly below about 43%
LASV entry inh – qHTS for Inhibitors of binding or entry into cells for Lassa Virus. Potency, µM (series often up to 37.9 µM), actives largely listed as inhibitors. Lassa virus pseudotype entry inhibition, cell reporter. 1.2% of 300,000 active; calls by dose curve; tested in HEK293 cells; further: nearly all actives have a fitted effect of over 50% in size
Pf growth 48h – Primary qHTS for delayed death inhibitors of the malarial parasite plastid, 48 hour incubation. AID 504832, 2011. Potency, µM (highest dose often 28.7 µM), most hits filed as inhibitors. P. falciparum luciferase growth in erythrocytes, 48 h. 5.9% of 310,000 active
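Here the parasites carry a stable luciferase gene and grow inside erythrocytes in Albumax-based RPMI medium with compound for one erythrocytic cycle. Activity is scored as loss of luminescent signal.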
Marburg entry inh – qHTS for inhibitors of binding or entry into cells for Marburg Virus; Marburg virus pseudotyped entry inhibition, cell reporter; Potency, µM (doses to about 37.8 µM), most hits filed as inhibitors; 1.8% of 300,000 active; calls by dose curve; tested in HEK293 cells
Pf growth 96h – Primary qHTS for delayed death inhibitors of the malarial parasite plastid, 96 hour incubation; AID 504834, 2011; Potency, µM (titrated, usually from 28.7 µM), most hits filed as inhibitors; P. falciparum luciferase reporter growth, 96 h; 6.9% of 320,000 active
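Infected RBCs, 2% Hct / 0.05% parasitemia final; luciferase-reporter P. falciparum; cpd 96 h, 37 C, 5% CO2; luciferase detection reagent; luminescence.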
CHX counter – Cycloheximide Counterscreen for Small Molecule Inhibitors of Shiga Toxin; cell reporter, cycloheximide protein synthesis inhibition counterscreen; max response, %; 12% of 300,000 active; AID 2314, 2010; in the data active means max response mostly above about 13%, no sharp cut-off; inactive means mostly below about 14%; further: read at 38.3 µM for the half of the compounds with a filed dose
Of the large screens only hits and unclear results are named; the others gave an inactive call. A selection: hits, their analogues and other compounds. The true share with any hit is near 19%. Unless noted, the call rests on the fitted dose curve; in most records, active means well fitted inhibition curve with a large enough effect; inconclusive means small, poorly fitted or top-dose-only effect, or another doubt; inactive means no such curve, though single readings can be large or run the other way.

CCOC(=O)C(=CNc1cccc(C)c1C)C(=O)OCC	Marburg entry inh inconclusive
COc1ccccc1C(=O)C1CCCN(C(=O)c2ccccc2C(C)=O)C1 (stereo not given)	Shiga inhibitor 49, CHX counter 33 (no result: LASV entry inh, Marburg entry inh)
CCOc1ccc(/C=N/NC(=O)c2nnn(-c3nonc3N)c2-c2ccc(OCC)cc2)cc1	none
CCOC(=O)N1CCN(C(=O)c2cnn3c(C(F)(F)F)cc(-c4cccs4)nc23)CC1	Pf growth 48h inconclusive, Marburg entry inh inconclusive
CN(c1ccccc1)S(=O)(=O)c1cccc(NC(=O)CCNC(=O)c2ccccc2)c1	Pf growth 48h 9.3µM, Pf growth 96h inconclusive (no result: Shiga inhibitor, LASV entry inh, Marburg entry inh, CHX counter)
C=CCCN1C(=O)NC(c2ccccc2)C(C(C)=O)=C1C (stereo not given)	none (no result: Shiga inhibitor, LASV entry inh, Pf growth 48h, Pf growth 96h, CHX counter)
Cc1ccc(-c2nnc(-c3ccccc3S(=O)(=O)Cc3ccc(Cl)cc3)o2)cc1	LASV entry inh inconclusive, Pf growth 48h inconclusive, Pf growth 96h inconclusive
Cc1ccccc1CN1CCCN(Cc2ccc(Cl)cc2)S1(=O)=O	LASV entry inh inconclusive
COc1ccc(-n2ncc3c(N4CCC(C)CC4)ncnc32)cc1	Shiga inhibitor 26, CHX counter 20 (no result: LASV entry inh, Marburg entry inh)
COc1ccccc1CCNC1CCC(C(C)(C)C)CC1 (stereo not given)	LASV entry inh inconclusive, Pf growth 48h 2.33µM, Marburg entry inh inconclusive, Pf growth 96h 2.62µM
Cc1ccc2nc(-c3ccc4c(c3)OCCO4)cn2c1	LASV entry inh 1µM, Marburg entry inh inconclusive
Cc1nn(C)c(C)c1CN(C(=O)C1CCC(=O)N(C2CCCCCC2)C1)C(C)C (stereo not given)	LASV entry inh inconclusive, Pf growth 48h inconclusive, Marburg entry inh inconclusive, Pf growth 96h 12µM, CHX counter 31
CC1CCN(c2ccc(NC(=O)c3cccc(Cl)c3)cc2C(=O)O)CC1	none (no result: Shiga inhibitor, Pf growth 48h, Marburg entry inh, Pf growth 96h, CHX counter)
COc1ccc(NS(=O)(=O)c2ccc(NC(=O)C3CC3)cc2)cc1	LASV entry inh inconclusive, Pf growth 96h inconclusive
COc1nnc(-c2ccc(C)c(S(=O)(=O)NC(C)C)c2)c2ccccc12	Pf growth 96h 2.6µM (no result: LASV entry inh, Pf growth 48h, Marburg entry inh)
CC1CCCC(C)N1C(=O)CSc1nnc(-c2cccs2)o1 (stereo not given)	Shiga inhibitor 51, Marburg entry inh inconclusive, CHX counter 35
O=C(Nc1ccccc1N1CCOCC1)c1cc2ccccc2o1	Pf growth 96h inconclusive
O=C(NCc1ccco1)/C(=C\c1cccs1)NC(=O)c1ccccc1	none (no result: LASV entry inh, Marburg entry inh)
O=C(NC1CCCC1)C1C2C=CC3(CN(Cc4cccs4)C(=O)C13)O2 (stereo not given)	none
O=C1C2CC=CCC2C(=O)N1c1cccc(OS(=O)(=O)c2ccc3ccccc3c2)c1 (stereo not given)	LASV entry inh inconclusive, Pf growth 96h 3.3µM (no result: Pf growth 48h)
COc1ccc(OC)c(C(=O)NC2CCSc3ccccc32)c1 (stereo not given)	Pf growth 48h inconclusive, Pf growth 96h inconclusive
CC(C)(C)OC(=O)NCC(=O)Oc1cc2oc(=O)cc(-c3ccccc3)c2cc1Cl	none
COc1cccc(OCc2cc(C(=O)N3CCCC3c3ccccn3)no2)c1 (stereo not given)	Shiga inhibitor 62, CHX counter 70
Cc1ccc(/C=N/NC(=O)C[n+]2ccccc2)o1	Pf growth 48h inconclusive
Cc1nc(-c2ccc(NC(=O)c3ccccc3C)cc2)cs1	Shiga inhibitor 61.2, LASV entry inh inconclusive, Marburg entry inh inconclusive, CHX counter 31.1
CC(N=Cc1cccc(O)c1O)c1ccccc1 (stereo not given)	Pf growth 48h inconclusive (no result: Pf growth 96h)
N#Cc1c(NC(=O)CSc2nc(N)cc(=O)[nH]2)sc2c1CCCC2	LASV entry inh inconclusive, Marburg entry inh 10µM
Cc1cc(N2CCN(S(=O)(=O)c3ccc(Cl)cc3)CC2)c2ccccc2n1	LASV entry inh 16µM, Marburg entry inh inconclusive (no result: Pf growth 48h, Pf growth 96h)
Cc1ccc(OCC(=O)NN2C(=O)c3ccccc3C2=O)cc1	none (no result: LASV entry inh, Marburg entry inh)
Cc1ccc(CN2C(=O)CCC2C(=O)NCCN(CC(C)C)CC(C)C)cc1 (stereo not given)	Pf growth 48h inconclusive, Marburg entry inh inconclusive, Pf growth 96h inconclusive, CHX counter 26
CCC(C)(C)c1ccc(Oc2cccc(C(=O)O)c2)cc1	Shiga inhibitor 163, CHX counter 39
COc1ccc(C2/C(=C(/O)c3ccc(C)cc3)C(=O)C(=O)N2c2ccccn2)cc1 (stereo not given)	none
CCCc1cc(=O)[nH]c(SCC(=O)Nc2nc3ccc(OCC)cc3s2)n1	Shiga inhibitor 52, CHX counter 14
COc1ccc(/C=C/C(=O)c2ccc3ccccc3c2O)cc1CN1CCOCC1	Pf growth 96h 12µM
